Marburg entry inh: Marburg virus entry inhibition; Marburg virus pseudotyped entry inhibition, cell reporter; Potency, µM (highest dose often 37.8 µM), for the others: top-dose activity change, negative = inhibition, actives largely listed as inhibitors; 1.8% of 300,000 active; AID 540276; calls by dose curve; tested in HEK293 cells; note: potency is the fitted concentration of half-maximal effect
Lassa entry inh: blocks Lassa virus binding to or entry into cells | Lassa virus pseudotype entry inhibition, cell reporter | Potency, µM (doses to about 37.9 µM), without a hit: top-dose activity change, negative = inhibition, most hits filed as inhibitors | 1.2% of 300,000 active | AID 540256; calls by dose curve; tested in HEK293 cells; note: potency is the fitted concentration of half-maximal effect; nearly all actives have a fitted effect of over 50% in size
VACV mCherry inh: vaccinia inhibition (mCherry reporter); Vaccinia virus mCherry reporter infection, fluorescence; Potency, µM (series often up to 36.5 µM), without a hit: top-dose activity change, negative = inhibition, actives largely listed as inhibitors; 0.63% of 310,000 active; AID 720579; calls by dose curve; tested in A549 cells; note: potency is the fitted concentration of half-maximal effect; nearly all actives have a fitted effect of over 35% in size
VACV Venus inh: inhibitors of vaccinia virus (Venus reporter); Vaccinia virus Venus reporter expression, fluorescence; Potency, µM (top dose mostly 36.5 µM), for the others: at the top dose activity change, negative = inhibition, hits mostly inhibitors; 0.46% of 330,000 active; AID 720580; calls by dose curve; tested in A549 cells; note: potency is the fitted concentration of half-maximal effect; nearly all actives have a fitted effect of over 30% in size
HCMV antiviral: blocks human cytomegalovirus replication | HFF cells, HCMV-luciferase reporter, 72 h; hits give low values | activity change, negative = inhibition, % at 57.5 µM | 4.5% of 410,000 active | AID 1259415; in the data active = activity change below about -60%; inconclusive = no clear call, values can overlap the other calls; inactive = above about -39%
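Cell-based, HFFs, 1000 cells/well, 16 h 37C; cpds in DMSO + HCMV-luc, MOI 1 PFU/cell; 72 h 37C; OneGlo luminescence after 5 min RT; norm. to buffer vs Salinomycin 10uM.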
HCV inh: inhibitors of hepatitis C virus infection | Potency, µM (highest dose often 41.8 µM), for the others: at the highest dose activity change, negative = inhibition, actives largely listed as inhibitors | Huh7.5.1 HCVcc-Cre infection, luciferase reporter, 44 h | 3.4% of 340,000 active; active = well fitted inhibition curve with a large enough effect; inconclusive = small, poorly fitted or top-dose-only effect, or another doubt; inactive = no such curve, though single readings can be large or run the other way; note: potency is the fitted concentration of half-maximal effect
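Antiviral activity was scored by luciferase reporter output from cells infected with HCVcc-Cre (~0.5 moi) in presence of compound, 44 h infection period, cells seeded 1,000/well 4 h prior.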
* = called active by the depositor; i = inactive; ? = inconclusive; . = no result given; + = active, no number; [ ] = remark or other dose. Shown are actives, neighbours in structure and some others; about 7.8% of the full set was active somewhere. % is set by controls: 0 for no effect and ±100 for the full control effect.

SMILES | Marburg entry inh | Lassa entry inh | VACV mCherry inh | VACV Venus inh | HCMV antiviral | HCV inh
O=C(NCC1CCN(Cc2ccc(Cl)cc2)CC1)C1CCCN(c2ncnc3c2nc2n3CCCCC2)C1 (stereo not given) | . | . | . | . | -79* | ?
O=C(CCNS(=O)(=O)c1ccccc1C(F)(F)F)N1CCN(C(c2ccccc2)c2ccccc2)CC1 | 7.1µM* | ? | ? | -25% | -19 | ?
Cc1ccc(C(=O)OCC(=O)NC2CCCC2)cc1C | ? | -21% | -7% | -1% | -78* | 13%
Cc1ccc(C(=O)Nc2cnn(-c3ccc(C(=O)NCc4nc(-c5ccccc5)n[nH]4)cc3)c2)c(C)c1 | . | . | -21% | -25% | . | .
O=C(Nc1nc2ccc(F)cc2s1)C1=NN(c2ccccc2)C(=O)CC1 | 14% | 13% | . | . | 40 | -8%
COC(=O)c1sc2cccc(F)c2c1S(=O)(=O)NCc1ccc(Cl)cc1 | . | 12%[46.1 µM] | -1% | 11% | -5 | .
COc1ccc(CCNC(=O)c2cnn(-c3ccc(F)cc3)c2C2CCN(C(=O)OC(C)(C)C)CC2)c(OC)c1 | . | ? | -24% | -30% | -20 | .
COc1cccc(N2CCN(C(=O)CN(c3ccc(C)cc3)S(=O)(=O)c3c(C)n[nH]c3C)CC2)c1 | . | . | ? | -16% | 17 | 0%
CCc1ccc(NC(=O)C2CCC(CNS(=O)(=O)c3ccc4c(c3)CC(C)N4C(C)=O)CC2)cc1 (stereo not given) | . | -1%[46.1 µM] | -9%[7.34 µM] | -12%[7.34 µM] | 29 | .
Cc1ccc(NC(=O)CNC(=O)c2ccc(OC(F)F)cc2)cc1S(=O)(=O)N1CCCCCC1 | . | . | . | . | -24 | 16µM*
CCC1CN(CCNC(=O)c2ccccc2-n2cccn2)Cc2cc(OC)ccc2O1 (stereo not given) | . | . | -15% | -2% | . | .
Cn1c(NCC(O)c2ccccc2)nc2c1c(=O)n(Cc1ccc(Cl)cc1)c(=O)n2C (stereo not given) | -7% | -17% | . | ? | -20 | ?
Cn1cc(S(=O)(=O)c2cccc(Cl)c2)c(=O)c2cc(F)c(N3CCCCC3)cc21 | . | -2%[46.1 µM] | -3% | -14% | -61* | .
O=c1cc(O)c2ccc(O)cc2o1 | . | . | 0% | -21% | 13 | 14%
COCCN(Cc1cc2cc(C)ccc2[nH]c1=O)S(=O)(=O)c1ccc(Cl)cc1 | . | . | i[7.34 µM] | 0%[7.34 µM] | -92* | ?
CCOC(=O)c1ccc(Nc2nc3nonc3nc2Nc2cccc(C)c2C)cc1 | ? | ? | ? | ? | -97* | .
Cc1cc2ccccc2n1CCNC(=O)Cc1ccccc1 | . | . | i | -1% | -10 | -23%
O=C(Nc1nc(-c2cc3ccccc3o2)cs1)c1ccc(S(=O)(=O)N2CCCC2)cc1 | ? | ? | . | . | -84* | ?
O=C(C[C@@H]1C/C=C\C[C@@H](NC(=O)OCC2c3ccccc3-c3ccccc32)C(=O)OC[C@@H](Cc2ccccc2)NC1=O)NCCO | . | . | i | -18% | -32 | 2µM*
CC(=O)Nc1ccc(S(=O)(=O)N2CCN(CCc3ccccc3)CC2)cc1 | . | . | . | . | -4 | ?
OCCN1CCN(CCCN2c3ccccc3CCc3ccccc32)CC1 | . | . | ? | -19% | 0 | .
COc1ccc2c(c1)CCc1c(C(=O)Nc3c(C)nn(Cc4ccc(Cl)c(Cl)c4)c3C)noc1-2 | 4%[46.1 µM] | -1%[46.1 µM] | -9%[7.34 µM] | -9%[7.34 µM] | -88* | .
COc1ccccc1NS(=O)(=O)c1cccc(C(=O)N/N=C/c2ccc([N+](=O)[O-])o2)c1 | ? | 14µM* | ? | ? | -36 | 11µM*
C/C(=N\Nc1ccccn1)c1ccc(C#N)cc1 | -2%[46.1 µM] | . | -5% | -1% | -23 | -22%
O=C(OC(C(=O)Nc1ccc([N+](=O)[O-])cc1Br)c1ccccc1)c1ccccc1 (stereo not given) | 3.5µM* | -2% | -14% | -12% | -33 | ?
SMILES | Marburg entry inh | Lassa entry inh | VACV mCherry inh | VACV Venus inh | HCMV antiviral | HCV inh
CCCOc1ccc(NC(=O)CC2C(=O)N(c3ccccc3)C(=O)N2CCC(C)C)cc1 (stereo not given) | . | 3%[46.1 µM] | -7% | -17% | 12 | .
O=C(NCCc1csc(-c2cccc(F)c2)n1)c1ccco1 | . | -6%[46.1 µM] | -10% | -5% | ? | 10µM*
CCCN1CCN(C(=O)c2cc(COc3ccc4ncccc4c3)on2)CC1 | . | . | i | -10% | -68* | 10µM*
O=C(CSc1nc(-c2ccccc2)nn1C(=O)c1ccccc1)Nc1cccc([N+](=O)[O-])c1 | -2% | ? | . | . | 50 | 25µM*
Cc1cc2nn(-c3ccc(F)cc3)nc2cc1N | 5µM* | ? | ? | 5% | 107 | -23%
O=C(Nc1ccc(C(F)(F)F)cc1)N1CCN(c2ccnc3cc(Cl)ccc23)CC1 | ? | ? | -6% | -29% | -72* | 8.9µM*
Cc1[nH]c(N=Nc2ccccc2)nc1N=Nc1ccccc1 | ? | ? | ? | -15% | -37 | 13µM*
CC[n+]1ccccc1/C=C/c1ccc(N(C)C)cc1 | . | . | . | . | -86* | 4.5µM*
Cc1noc(-c2ccccc2)c1-c1ccccc1[N+](=O)[O-] | . | . | . | . | -100* | .
Cc1ccc(C)c(C(=O)COc2ccccc2[N+](=O)[O-])c1 | 12% | -1% | 0% | -7% | -7 | -3%
Cc1ccc(CNc2ncnc3sc(C(=O)N4CCC(N5CCCC(O)C5)CC4)c(C)c23)o1 (stereo not given) | . | . | -15% | -8% | . | .
Cc1nc2ccccc2c(=O)n1/N=C/c1cn[nH]c1-c1ccccc1 | -18%[46.1 µM] | ? | i | -22% | -16 | ?
COc1ccc(C(=O)N/N=C/c2ccccn2)cc1OC | -20% | 17% | -5% | -8% | -39 | -12%
CCNc1oc(-c2ccc(COc3ccc(Cl)cc3)o2)nc1C#N | 8%[46.1 µM] | -2%[46.1 µM] | -11% | -15% | -23 | .
CN(C)CCCN(C(=O)c1ccc(S(=O)(=O)N(C)C2CCCCC2)cc1)c1nc2ccc(F)cc2s1 | ? | ? | i | -19% | -3 | -11%
OC1CN=C2CCCc3c2n(c2ccc(Cl)cc32)C1 (stereo not given) | -6% | 1% | ? | -29% | 15 | -26%
O=C(/C=C/c1ccc(Cl)cc1Cl)c1nc2ccccc2[nH]1 | -38% | -18% | -9% | -10% | -9 | 18%
COc1cccc(OCc2cc(C(=O)NCC3CCCCC3)no2)c1 | . | . | . | . | 35 | 1%
O=C(Cc1c[nH]c2ccccc12)N1CCC(n2c(C3CCCO3)nc3cc(C(F)(F)F)ccc32)CC1 (stereo not given) | . | . | -14% | -12% | . | .
CC1CC(C)CN(c2nc(NCc3ccco3)nc(N)c2[N+](=O)[O-])C1 (stereo not given) | -10% | ? | -1% | -14% | -67* | ?
COCCNC(=O)c1cnn(-c2cccc(C)c2)c1-n1cccc1 | . | 19%[46.1 µM] | -10% | -9% | + | .
O=C(c1cccc(Cl)c1)C1CCCN(Cc2cccc3cnccc23)C1 (stereo not given) | ? | -7% | -11% | -7% | -71* | ?
Cc1nn(-c2ccccc2)c(C)c1C(=O)OCC(=O)Nc1ccccc1F | . | . | . | . | 0 | ?
COC(=O)C1=CN(Cc2ccc(C)cc2)C=C(C(=O)OC)C1c1ccc(F)c(F)c1 | ? | ? | -2% | -11% | . | ?

Screening results from PubChem BioAssay.
